Screening data: PubChem BioAssay, National Center for Advancing Translational Sciences (NCATS)
Most compounds without a hit are left out; they make up all but 18% or so of the library.
TDP1 inh: blocks human tyrosyl-DNA phosphodiesterase 1. recombinant TDP1, AlphaScreen DNA substrate cleavage. Potency, µM (titrated, usually from 130 µM), most hits filed as inhibitors. hit rate 0.28% among 350,000. Q9NUW8; also: nearly all actives have a fitted effect of over 40% in size
Target sequence (Q9NUW8 whole entry, looked up): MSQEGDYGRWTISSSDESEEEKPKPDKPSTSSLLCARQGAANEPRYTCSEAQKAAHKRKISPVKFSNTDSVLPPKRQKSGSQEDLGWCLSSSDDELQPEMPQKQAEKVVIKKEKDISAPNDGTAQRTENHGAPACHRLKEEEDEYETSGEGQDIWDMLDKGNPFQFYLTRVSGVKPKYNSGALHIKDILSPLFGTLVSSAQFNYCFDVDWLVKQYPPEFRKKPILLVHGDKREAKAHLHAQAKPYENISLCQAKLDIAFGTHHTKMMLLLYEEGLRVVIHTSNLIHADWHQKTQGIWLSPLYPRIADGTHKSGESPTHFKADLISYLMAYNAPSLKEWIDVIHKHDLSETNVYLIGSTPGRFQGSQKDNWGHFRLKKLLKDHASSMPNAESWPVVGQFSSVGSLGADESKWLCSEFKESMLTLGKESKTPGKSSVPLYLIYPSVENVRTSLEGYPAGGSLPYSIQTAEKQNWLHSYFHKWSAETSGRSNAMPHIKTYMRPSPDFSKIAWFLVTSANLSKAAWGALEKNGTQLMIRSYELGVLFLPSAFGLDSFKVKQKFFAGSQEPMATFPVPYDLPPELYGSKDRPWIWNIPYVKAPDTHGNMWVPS
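Recombinant human Tdp1 (E. coli-expressed, 1 nM final) preincubated with compounds 15 min at room temperature, then 5'-biotin/3'-phosphotyrosine-FITC DNA substrate (15 nM final) added for 5 min. AlphaScreen beads (10 ug/ml final) added 10 min; cleavage lowers signal.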
TGFb SMAD3 inh: TGF-b pathway inhibition. HepG2 CAGA-GFP TGF-b/SMAD3 reporter, GFP fluorescence, 18 h; TGF-beta stimulated, 500 pg/mL final. Potency, µM (doses to about 46.1 µM), most hits filed as inhibitors. hit rate 1.2% among 410,000. AID 588855; also: nearly all actives have a fitted effect of over 65% in size
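Inhibition of TGF-beta-driven CAGA-GFP reporter expression in HEPG2 cells is measured by cellular GFP fluorescence after 18 h stimulation with 500 pg/mL recombinant TGF-beta in 1% FBS medium at 37 degrees C.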
HepG2 tox: kills HepG2 cells in TGF-b inhibitor counter-screen. HepG2 CAGA-GFP viability, ATP luminescence, 18 h. Potency, µM (series often up to 46.1 µM), most hits filed as cytotoxic. hit rate 0.76% among 410,000. AID 588856
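CellTiter-Glo luminescence gave cytotoxicity after 18 hours at 37 degrees C. The cells were HepG2 CAGA-GFP in 1% FBS DMEM, stimulated with 500 pg/mL TGF-beta after compound addition. %Activity was normalised to no-cell wells (complete cell-killing) and DMSO (no toxicity), and curves were fitted and classified.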
DT40 TDP1 CPT: DT40-hTDP1 cell growth loss with CPT; chicken DT40 Tdp1-/-;hTDP1 cells + 20 nM CPT, ATP luminescence, 48 h; Potency, µM (titrated, usually from 46.2 µM), actives largely listed as inhibitors; hit rate 12% among 420,000; AID 686979; also: nearly all actives have a fitted effect of over 55% in size
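Chicken DT40 Tdp1-/- cells complemented with human TDP1, 400 cells/well, exposed to compounds plus 20 nM camptothecin for at least 48 h at 37 C; viability read as ATP content by CellTiter-Glo luminescence.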
DT40 TDP1 no CPT: qHTS for Inhibitors of human tyrosyl-DNA phosphodiesterase 1 (TDP1): qHTS in cells in absence of CPT | DT40 Tdp1-/- hTDP1 cells, no CPT, ATP luminescence, 48 h | hit rate 15% among 420,000 | Potency, µM (highest dose often 46.2 µM), actives largely listed as inhibitors; also: nearly all actives have a fitted effect of over 55% in size
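DT40 Tdp1-/-;hTDP1 cells, no CPT (DMSO vehicle only), 400 cells/well; compounds pin-transferred; ≥48 hr, 37 °C; CellTiter-Glo 30 min RT dark, luminescence read.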
IL-1B inflam inh: inhibitors of inflammasome signaling (IL-1 beta secretion); AID 743279; activity change, % at 57.5 µM; hit rate 4.7% among 360,000; THP-1 LPS/ATP IL-1B secretion, AlphaLISA, 16 h; hits give low values; in the data active = activity change below about -50%; inconclusive = mostly about -30% to -49%
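Secreted IL-1B measured by AlphaLISA bead assay after 16 h compound exposure of THP-1 cells; compounds (final up to 57.5 uM) added 1 h before LPS (250 ng/mL) and ATP (1.25 mM) stimulation; lower signal means less secretion.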
Numbers stand for hits; . = inactive; ? = inconclusive; / = not tested or not shown; ! = a repeat was not active; [ ] = dose if it differs, or a comment. Unless noted, calls follow the shape of the dose curve; as a rule, active = well fitted curve in the direction sought with a large enough effect; inconclusive = small, poorly fitted or top-dose-only effect, or another doubt; inactive = no such curve, though single readings can be large; an effect the other way counts as inactive or inconclusive.

SMILES	TDP1 inh	TGFb SMAD3 inh	HepG2 tox	DT40 TDP1 CPT	DT40 TDP1 no CPT	IL-1B inflam inh
COc1cc(-c2nc3ccccn3c2NCC2CCCO2)ccc1O (centres undefined)	.	.	.	?	?	.
COc1ccc(Cl)cc1NC(=O)C1CC(c2ccccc2O)=NO1 (centres undefined)	/	.	.	.	.	.
NC(=O)c1ccsc1NC(=O)CSc1n[nH]c(N)n1	.	.	.	.	.	.
CCOCC(=O)NC1CCc2cc(OC)c(OC)c(OC)c2-c2ccc(SC)c(=O)cc21 (centres undefined)	/	.	.	0.015µM	0.16µM	.
Cc1cc(Cl)c2oc(C(=O)N3CCN(c4ccncc4)CC3)c(C)c2c1	/	?	.	21µM	13µM	-88
COc1ccc(-c2sc3cc(OC)c(OC)cc3c2C#CCO)cc1	.	.	.	18µM	?	.
CCC(C(=O)NCCC1=CCCCC1)c1ccccc1 (centres undefined)	.	.	.	?	14.6µM	.
Cc1cc(NC(=O)C(C)SCC(=O)OCc2c(Cl)cccc2Cl)no1 (centres undefined)	.	.	.	.	.	.
CCOC(=O)c1ccc(N2C(=O)c3n[nH]c(C)c3C2c2cccnc2)cc1 (centres undefined)	.	.	.	.	.	.
CCOc1ccc(NC(=O)c2nc(S(=O)(=O)Cc3ccc(C)cc3)ncc2Cl)cc1	/	?	13µM	0.79µM	0.63µM	/
COc1ccc(CCNC(=O)c2ccc(Cn3c(=O)c4ccccc4n(Cc4cccc(C)c4)c3=O)cc2)cc1OC	.	.	.	?	?	/
COc1ccc2nc3n(c(=O)c2c1)-c1ncccc1C(=O)NC3Cc1ccccc1 (centres undefined)	/	.	.	.	?	?
CCN(CC)CCC[C@H](C)Nc1ccnc2cc(Cl)ccc12	.[21 µM]	/	/	/	/	/
COc1ccc(C(=O)NCc2nnc(SCC(=O)Nc3nnc(C)s3)o2)cc1OC	.	.	.	.	.	.
Cc1cccc(NS(=O)(=O)c2ccc(C)c(C(=O)NCc3ccccn3)c2)c1	.	.	.	.	?	.
COc1ccc(C(=O)NCCn2cc(SCC(=O)NCc3ccco3)c3ccccc32)cc1	.	.	.	7.3µM	5.8µM	.
O=C(Nc1ccc(Cn2cccn2)cc1)c1ccc(COc2ccccc2Br)cc1	.	.	.	13µM	15µM	-60
O=C(NNC(=O)c1ccc(-c2ccccc2)cc1)Nc1ccc(F)cc1F	.	.	.	.	.	.
CCCCNc1cc(NC2CCCCC2)c2c3c(onc13)-c1ccccc1C2=O	.	.	.	?	?	/
CCN(C(=O)c1cn(C)c(=O)c2cc(OC)c(OC)cc12)c1cc(C)ccc1C	.	.	.	.	?	.
Cc1ccc(C(=O)Oc2ccc(-c3nnco3)cc2)o1	.	.	.	.	.	.
O=C(c1cccs1)c1cn(CC(=O)N2CCc3ccccc3C2)c2ccccc12	.	.	.	23µM	?	.
CCC(=O)NC(NC(=S)Nc1ccc(S(N)(=O)=O)cc1)C(Cl)(Cl)Cl (centres undefined)	.	.	.	.	.	.
Cc1ccc(NC(=O)CC2=NC(=O)C(CC(=O)Nc3ccccc3F)S2)cc1 (centres undefined)	.	?	.	?	18.4µM	.
Fc1ccccc1N1CCN(c2nnc(C(F)(F)F)c3nnn(Cc4ccccc4)c23)CC1	.	.	.	?	?	/
SMILES	TDP1 inh	TGFb SMAD3 inh	HepG2 tox	DT40 TDP1 CPT	DT40 TDP1 no CPT	IL-1B inflam inh
CCc1ccc(NC(=O)CSc2ccc3nnc(CCNS(=O)(=O)c4ccc(OC)cc4)n3n2)cc1	.	.	.	.	?	/
COc1ccc(-c2cc(C(=O)OC(C)C(=O)c3ccccc3)c3cccc(Cl)c3n2)cc1 (centres undefined)	/	.	.	.	.	/
CC(=O)Cc1nsc(NC(=O)c2ccc(F)cc2)n1	.	.	.	.	.	.
C[C@@H](C(=O)OCC(=O)c1ccccc1)N1C(=O)C2CCCCC2C1=O (some centres undefined)	.	.	.	.	.	.
COc1ccc(CCNc2oc(Cc3cccc4ccccc34)nc2C#N)cc1OC	.	?	.	?	?	?
CC(C)NC(=O)c1cc2c(-c3ccc(Cl)cc3)nn(C)c2s1	.	.	.	.	.	.
CN(C)/N=C/C=C1\CCC/C(=C\c2ccc(F)c(F)c2)C1=O	.	?	.	?	26µM	-106
COc1ccc(CN2C(=O)CCCc3ccccc32)cc1	.	.	.	?	21µM	.
COC(CNC(=O)c1cnn2c(C)c(Cc3ccccc3)c(C)nc12)OC	.	.	.	?	16µM	?
O=C(Nc1ccc2c(c1)C(=O)OC2)c1ccccc1Cl	.	.	.	.	.	.
COc1cc2c(c(OC)c1OC)-c1ccc(NC(=O)c3ccccc3)c(=O)cc1[C@@H](NC(C)=O)CC2	/	.	.	.	.	.
CN(C)NC1=CC(=[N+]2CCCC2)CC(C)(C)C1	.	.	.	.	?	.
O=C(Nc1cccc(-c2ccc(N3CCCCC3)nn2)c1)c1ccco1	/	.	.	?	13µM	.
